# From PubChem BioAssay
# HCV inhibitor: blocks hepatitis C virus; Huh7.5.1 HCVcc-Cre infection, luciferase reporter, 44 h; Potency, µM (top dose mostly 41.8 µM), usual class: inhibitors; 340,000 tested, 3.4% active; AID 651820
#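 Cells seeded at 1,000/well and cultured 4 h, then compounds added followed by HCVcc-Cre virus (~0.5 moi). After 44 h further culture, luciferase substrate was added, plates held 15 min at room temperature, and luminescence read for 15 sec.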
# SARS PLP yeast: SARS-CoV PLP inhibition in yeast | S. cerevisiae expressing SARS-CoV PLpro, growth rescue | Potency, µM (titrated, usually from 32.9 µM), hits mostly activators | 330,000 tested, 0.19% active; calls by dose curve; further: nearly all actives have a fitted effect of over 55% in size
# HCMV inh: inhibitors of human cytomegalovirus; HFF cells, HCMV-luciferase reporter, 72 h; hits give low values; activity change, negative = inhibition, % at 57.5 µM; 410,000 tested, 4.5% active; AID 1259415; in the data active means activity change below about -60%; inconclusive means no clear call, values can overlap the other calls; inactive means above about -39%
#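 Cell-based, HFFs, 1000 cells/well, 16 h 37C; cpds in DMSO + HCMV-luc, MOI 1 PFU/cell; 72 h 37C; OneGlo luminescence after 5 min RT; norm. to buffer vs Salinomycin 10uM.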
# Pf growth 96h: P. falciparum growth inhibition at 96 hours; P. falciparum luciferase reporter growth, 96 h; Potency, µM (titrated, usually from 28.7 µM), actives largely listed as inhibitors; 320,000 tested, 6.9% active
#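 Delayed-death screen, second-generation endpoint: infected erythrocytes, 2% hematocrit, 0.05% parasitemia final; 96 hours at 37 C, 5% CO2; luciferase detection reagent; luminescence decrease equals reduced growth.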
# Pf growth 48h: inhibits P. falciparum growth in the first generation, 48 h | 310,000 tested, 5.9% active | Potency, µM (highest dose often 28.7 µM), actives largely listed as inhibitors | P. falciparum luciferase growth in erythrocytes, 48 h
#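 Luminescence readout; reporter = integrated firefly luciferase in P. falciparum. RBC culture at 2% hematocrit, 0.1% parasitemia final, 37 C/5% CO2; decreased signal taken as growth inhibition.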
# Sm TGR block: inhibitors of Schistosoma mansoni thioredoxin glutathione reductase; Q962Y6; purified TGR, DTNB reduction, TNB absorbance 405 nm; Potency, µM (doses to about 114 µM), hits mostly inhibitors; 360,000 tested, 3% active; AID 485364; further: nearly all actives have a fitted effect of over 60% in size
#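 First, TGR (20 nM dispensed) and NADPH were mixed with compound. Second, a 15 min room-temperature incubation followed. Third, further NADPH and then DTNB were added to start the reaction. Finally, TNB absorbance was monitored kinetically.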
# Hits are given with their value; 0 = inactive; ? = inconclusive; - = not tested or not shown; [ ] = remark or other dose. A selection: hits, their analogues and other compounds. The true share with any hit is near 15%. Unless noted, the call rests on the fitted dose curve; in most records, active means well fitted curve in the direction sought with a large enough effect; inconclusive means small, poorly fitted or top-dose-only effect, or another doubt; inactive means no such curve, though single readings can be large; an effect the other way counts as inactive or inconclusive.
SMILES,HCV inhibitor,SARS PLP yeast,HCMV inh,Pf growth 96h,Pf growth 48h,Sm TGR block
COc1cc(-c2nnc(SCC3(c4ccc(Br)cc4)OCCO3)o2)cc(OC)c1OC,?,0,0,13µM,10µM,0
CC(=O)c1cn(CC(=O)Nc2ccccc2C(F)(F)F)c2ccccc12,0,0,?,?,0,0
O=CC1=C(N2CCOCC2)/C(=C/c2ccc(Cl)cc2)CC1,?,0,0,0,0,22µM
COC(=O)/C=C/CSC1=N/C(=C/c2ccc(-n3cncn3)cc2)C(=O)N1,0,0,0,0,?,0
O=C(C1CC1)N1CCc2cc(S(=O)(=O)NCCCN3CCCCC3)ccc21,?,0,0,?,?,0
COc1cccc(C2=NN(C(C)=O)C(c3cn(-c4ccccc4)nc3-c3cccs3)C2)c1 (configuration not stated),-,-,0,-,-,0
COc1ccc(-c2cn[nH]c2-c2ccc(OCc3ccccc3)cc2O)cc1OC,?,0,0,0,8.28µM,0
CC(=O)COc1ccc2c(-c3cccc([N+](=O)[O-])c3)cc(=O)oc2c1,0,0,0,?,0,-
CCOC(=O)Cc1c(Sc2ccccc2)c2cc(C)ccc2n1C,0,0,-60,0,?,0
Cc1ccc(N(C)C(=O)c2sc3nc4n(c(=O)c3c2C)CCCC4)cc1C,-,-,?,-,-,0
CCOC(=O)[C@]12Cc3cc(OC)ccc3[C@H]1N(CC(=O)OC)C(=O)c1cc(OC)ccc12,-,-,-107,-,-,-
S=c1c2c(nc3nc[nH]n13)CCC2,0,0,0,1.65µM,2.08µM,17.8µM
CCOC(=O)c1nnn(-c2nonc2N)c1CN1CCc2ccccc2C1,0,0,0,-,0,0
C#CCOCCOCCOCCNc1nc(N2CCN(C(=O)[C@H](CCC(=O)O)n3cc(C(N)CO)nn3)CC2)nc(N2CCN(C(=O)[C@H](CCC(=O)O)n3cc(C(N)[C@H](C)CC)nn3)CC2)n1 (some centres not stated),0,0,-,0,0,28µM
O=C(COC(=O)c1cccs1)Nc1ccc(S(=O)(=O)N2CCOCC2)cc1,0,0,0,0,0,0
O=C(O)C1CCN(S(=O)(=O)c2ccc(N3CCC(O)CC3)c([N+](=O)[O-])c2)CC1,0,0,0,9.3µM,?,0
COC(=O)[C@H](CCSC)NC(=O)Nc1cccc(Br)c1,0,0,0,0,0,0
Cn1c(SCCN2CCCC2)nnc1C1CCN(S(=O)(=O)c2cccc(F)c2)CC1,0,0,0,0,0,0
Cn1nc(C(F)(F)F)c(/C=N/OC(=O)c2ccccc2)c1Sc1ccc(Cl)cc1,?,0,-63.4,-,?,0
Cc1c[n+](CC(=O)c2ccccc2)cs1,0,0,0,0,0,0
COc1ccc(NC(=O)CN(C)C(=O)C2CCCO2)cc1 (configuration not stated),0,0,0,0,0,0
CC(=O)c1cccc(NC(=O)c2ccc(N(C)S(C)(=O)=O)cc2)c1,?,0,0,-,0,0
Cc1ccc(S(=O)(=O)N2CCCC(c3nnc4n3-c3ccccc3SC4)C2)cc1 (configuration not stated),0,0,0,13µM,0,0
CC(C)=CCNc1ncnc2c1c(C#N)cn2C1OC(CO)C(O)C1O (configuration not stated),?,-,0,-,-,-
CSc1c(CC(=O)Nc2ccccc2)n(C)c2ccccc12,?,0,0,?,10µM,0
SMILES,HCV inhibitor,SARS PLP yeast,HCMV inh,Pf growth 96h,Pf growth 48h,Sm TGR block
Cc1ccccc1-n1c(SCC(=O)NC(N)=O)nc2sc(-c3ccccc3)cc2c1=O,?,0,-71.2,?,?,0
Cc1cc(O)c(C=O)c2c1C(=O)Oc1c(CO)c(O)c3c(c1O2)C(O)OC3=O (configuration not stated),0,0,-,0,0,14.1µM
Cc1nccn1C(c1ccccc1)c1ccccc1,0,-,0,-,-,-
CC1CN(S(=O)(=O)c2cccc(C(=O)N3CCC(C(N)=O)CC3)c2)CC(C)O1 (configuration not stated),0,0,0,-,-,-
Cc1ccc2nc(SCc3nc4c(cnn4-c4ccccc4)c(=O)[nH]3)[nH]c2c1,?,0,-83,0,0,0
CC(CN1CCCC1)OC(=O)c1ccc(Br)cc1 (configuration not stated),0,0,0,0,0[0.00184 µM],0
C/C(=N\NC(=O)C1CC1)c1ccccc1O,0,0,0,?,0,0
C=CCN1C(c2ccc(Br)cc2)=CS/C1=C(/C#N)c1nnc(N2CCOCC2)n1-c1ccccc1,?,0,-79.5,?,?,0
